Source: PubChem
Only a selection was taken, and hits are over-represented in it overall.
Pf Dd2 growth: qHTS Primary assay for Inhibitors of Plasmodium falciparum Dd2 growth in vitro | AID 1347417, 2020 | Potency, µM (doses to about 28.9 µM), without a hit: top-dose activity, negative = inhibition, hits mostly inhibitors | 120,000 tested, 4.3% active | P. falciparum Dd2 growth, SYBR Green, 72 h; active = well fitted inhibition curve with a large enough effect;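 also: plate controls were DMSO vehicle for no effect and reference drug for full effect; nearly all actives have a fitted effect of over 65% in size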
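Infected erythrocytes (Dd2, 0.3% parasitemia, 2.5% hematocrit final) are added to compound in RPMI-1640/Albumax II medium, grown 72 h at 37C in low oxygen, then lysed with saponin/Triton-X containing SYBR Green and read by fluorescence.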
The depositor's hits bear a star; [ ] = another dose, or the depositor's remark. Potency is read from the fitted curve at half-maximal effect.

Results for CCc1ccc(C(=O)N2CCC(c3n[nH]c(=O)n3Cc3ccc(F)cc3)CC2)cc1 ?
Pf Dd2 growth: -26%

Results for Cc1ccc(NC(=O)c2cnc(N3CCCCC3)c3ccccc23)cc1Cl ?
Pf Dd2 growth: -22%

What do the screens show for `Cn1nccc1CN1CCC2(C1)NC(=O)c1ccccc1O2` (stereo not drawn)?
Pf Dd2 growth: -4%[44.1 µM]

What do the screens show for `CN(Cc1ccc2nsnc2c1)C(=O)c1ccc(N2CCCC2=O)cc1`?
Pf Dd2 growth: 13%

How did O=C(NCCc1ccncc1)C1CN(S(=O)(=O)c2ccccc2)CC12CCOCC2 (stereo not drawn) do in these assays?
Pf Dd2 growth: 3%

How did CCc1cccc2c(C(CC(=O)NCCC(C)C)c3cccc(OC)c3OC)c[nH]c12 (stereo not drawn) do in these assays?
Pf Dd2 growth: -10%

What do the screens show for `COc1cccc(S(=O)(=O)N2CCC(c3noc(-c4cccnc4)n3)C2)c1` (stereo not drawn)?
Pf Dd2 growth: 30%[5.79 µM]

How did FC(F)(F)c1ccc(CN2CCCC3(CC(Cc4ccccc4)=NO3)C2)cc1 (stereo not drawn) do in these assays?
Pf Dd2 growth: -15%

Results for COc1cc(CNC(C)Cn2nc(C)cc2C)ccc1OCCN1CCCC1 (stereo not drawn) ?
Pf Dd2 growth: 3.5µM*

What do the screens show for `CN(C)C(=O)c1cccnc1OC1CCN(C(=O)Nc2ccc(Cl)cc2F)C1` (stereo not drawn)?
Pf Dd2 growth: 15%

How did COC(=O)c1ccc2nc(C[C@@H]3C[C@@H](C(C)C)[C@H](CNC(=O)N4CCOCC4)C=C3C)[nH]c2c1 do in these assays?
Pf Dd2 growth: 13µM*

Results for CCCNC(=O)N[C@H]1C[C@@](O)(C(=O)N[C@H](C)C(N)=O)C[C@@H](O)[C@@H]1O ?
Pf Dd2 growth: 53%[44.1 µM]

How did O=C1CCN(S(=O)(=O)c2ccccc2)CCCNCCN1 do in these assays?
Pf Dd2 growth: 1%

How did COc1cc2c(C(=O)N(C)c3cccc(C(F)(F)F)c3)cn(CC(C)C)c(=O)c2cc1OC do in these assays?
Pf Dd2 growth: -17%

What do the screens show for `CCOc1ccc(NC(=O)NCCCN2CCN(c3ccc(F)cc3)CC2)cc1`?
Pf Dd2 growth: inactive

How did CCOC(=O)C1=C(C)N=C2SC=C(CC(=O)NC3CC3)N2C1c1cccc(OC)c1OC (stereo not drawn) do in these assays?
Pf Dd2 growth: -2%

How did COc1ccc(-c2ccnc3nc(CCc4ccc(OC)c(OC)c4)nn23)cc1 do in these assays?
Pf Dd2 growth: -12%

Results for Cc1cccc(NC(=O)N2CCCC(Cn3cnc4cccnc43)C2)c1 (stereo not drawn) ?
Pf Dd2 growth: -17%

What do the screens show for `Cc1cc(CNC(=O)c2cc(-c3ccco3)nc3c(Cl)cccc23)no1`?
Pf Dd2 growth: 8.9µM*

How did O=C(Cc1ccsc1)N1CCC(Cc2nc(-c3ccc(F)cc3)no2)CC1 do in these assays?
Pf Dd2 growth: -5%

Results for Cc1ccc(N2CCC(NC(=O)c3cc(F)cc(F)c3)C2=O)cc1 (stereo not drawn) ?
Pf Dd2 growth: -15%

What do the screens show for `Cc1cccc(NC(=O)C2CCN(c3nnc(-n4c(C)ccc4C)s3)CC2)c1C`?
Pf Dd2 growth: inactive

Results for FC(F)(F)c1cccc(C2=NOC3(CCN(Cc4ccccc4)CC3)C2)c1 ?
Pf Dd2 growth: -28%

Results for COc1ccc2nc([C@H]3CCN(Cc4ccc(C(=O)O)cc4)C3)[nH]c2c1 ?
Pf Dd2 growth: -15%[44.1 µM]

Results for CC(=O)Nc1ccc(NC(=O)C2CCN(c3cnccn3)CC2)cc1 ?
Pf Dd2 growth: inactive

What do the screens show for `CC(C)NC(=O)C1CCc2nnc(C3CCN(C(=O)Nc4ccc(Cl)cc4)CC3)n21` (stereo not drawn)?
Pf Dd2 growth: 0%

What do the screens show for `O=C(Nc1ccccc1)O[C@@H]1CO[C@H]2[C@@H]1OC[C@@H]2n1nnnc1SCc1ccco1`?
Pf Dd2 growth: inactive

What do the screens show for `CCOCCN1CCN([C@@H]2c3ccccc3C3(CCNCC3)[C@H]2O)CC1`?
Pf Dd2 growth: 6%

Results for COc1ccccc1-c1nc(-c2nnn3c2COC(c2ccccc2Cl)C3)no1 (stereo not drawn) ?
Pf Dd2 growth: -5%

Results for CC(C)N1C[C@@H]2C[C@H]1C(=O)N(CC1CC1)c1ccccc1O2 ?
Pf Dd2 growth: 11µM*

What do the screens show for `CC(NC(=O)c1ccc2nc(CCc3ccccc3)oc2c1)c1ccccc1` (stereo not drawn)?
Pf Dd2 growth: -22%

What do the screens show for `CC(NC(=O)c1cn(C2CCC(N)CC2)nn1)c1ncnn1C` (stereo not drawn)?
Pf Dd2 growth: -15%

What do the screens show for `COc1cc(C2c3c(-c4ccccc4O)n[nH]c3C(=O)N2Cc2ccncc2)ccc1O` (stereo not drawn)?
Pf Dd2 growth: -5%

How did CC(=O)Nc1ccc(CC(=O)N2CCCC(Cc3nncn3CC3CC3)C2)cc1 (stereo not drawn) do in these assays?
Pf Dd2 growth: -24%

Results for Cc1cc(C)c(Cn2c3ccccc3c3cnn(CC(=O)NCc4ccc(Cl)cc4)c(=O)c32)c(C)c1 ?
Pf Dd2 growth: 7.9µM*
